Experimental findings from ChEMBL document CHEMBL3988442, “University of Dundee, Small-Polar-MMV Screening Library” (2021) are described below.

In all, about 67,000 compounds went through this assay and about 300 (0.45%) showed an effect of 50% or more. The entries come from a sample that favours strong results as a whole.

Chain of Polyketide synthase Pks13 (Mycobacterium tuberculosis (strain ATCC 25618 / H37Rv)) (I6X8D2 whole entry): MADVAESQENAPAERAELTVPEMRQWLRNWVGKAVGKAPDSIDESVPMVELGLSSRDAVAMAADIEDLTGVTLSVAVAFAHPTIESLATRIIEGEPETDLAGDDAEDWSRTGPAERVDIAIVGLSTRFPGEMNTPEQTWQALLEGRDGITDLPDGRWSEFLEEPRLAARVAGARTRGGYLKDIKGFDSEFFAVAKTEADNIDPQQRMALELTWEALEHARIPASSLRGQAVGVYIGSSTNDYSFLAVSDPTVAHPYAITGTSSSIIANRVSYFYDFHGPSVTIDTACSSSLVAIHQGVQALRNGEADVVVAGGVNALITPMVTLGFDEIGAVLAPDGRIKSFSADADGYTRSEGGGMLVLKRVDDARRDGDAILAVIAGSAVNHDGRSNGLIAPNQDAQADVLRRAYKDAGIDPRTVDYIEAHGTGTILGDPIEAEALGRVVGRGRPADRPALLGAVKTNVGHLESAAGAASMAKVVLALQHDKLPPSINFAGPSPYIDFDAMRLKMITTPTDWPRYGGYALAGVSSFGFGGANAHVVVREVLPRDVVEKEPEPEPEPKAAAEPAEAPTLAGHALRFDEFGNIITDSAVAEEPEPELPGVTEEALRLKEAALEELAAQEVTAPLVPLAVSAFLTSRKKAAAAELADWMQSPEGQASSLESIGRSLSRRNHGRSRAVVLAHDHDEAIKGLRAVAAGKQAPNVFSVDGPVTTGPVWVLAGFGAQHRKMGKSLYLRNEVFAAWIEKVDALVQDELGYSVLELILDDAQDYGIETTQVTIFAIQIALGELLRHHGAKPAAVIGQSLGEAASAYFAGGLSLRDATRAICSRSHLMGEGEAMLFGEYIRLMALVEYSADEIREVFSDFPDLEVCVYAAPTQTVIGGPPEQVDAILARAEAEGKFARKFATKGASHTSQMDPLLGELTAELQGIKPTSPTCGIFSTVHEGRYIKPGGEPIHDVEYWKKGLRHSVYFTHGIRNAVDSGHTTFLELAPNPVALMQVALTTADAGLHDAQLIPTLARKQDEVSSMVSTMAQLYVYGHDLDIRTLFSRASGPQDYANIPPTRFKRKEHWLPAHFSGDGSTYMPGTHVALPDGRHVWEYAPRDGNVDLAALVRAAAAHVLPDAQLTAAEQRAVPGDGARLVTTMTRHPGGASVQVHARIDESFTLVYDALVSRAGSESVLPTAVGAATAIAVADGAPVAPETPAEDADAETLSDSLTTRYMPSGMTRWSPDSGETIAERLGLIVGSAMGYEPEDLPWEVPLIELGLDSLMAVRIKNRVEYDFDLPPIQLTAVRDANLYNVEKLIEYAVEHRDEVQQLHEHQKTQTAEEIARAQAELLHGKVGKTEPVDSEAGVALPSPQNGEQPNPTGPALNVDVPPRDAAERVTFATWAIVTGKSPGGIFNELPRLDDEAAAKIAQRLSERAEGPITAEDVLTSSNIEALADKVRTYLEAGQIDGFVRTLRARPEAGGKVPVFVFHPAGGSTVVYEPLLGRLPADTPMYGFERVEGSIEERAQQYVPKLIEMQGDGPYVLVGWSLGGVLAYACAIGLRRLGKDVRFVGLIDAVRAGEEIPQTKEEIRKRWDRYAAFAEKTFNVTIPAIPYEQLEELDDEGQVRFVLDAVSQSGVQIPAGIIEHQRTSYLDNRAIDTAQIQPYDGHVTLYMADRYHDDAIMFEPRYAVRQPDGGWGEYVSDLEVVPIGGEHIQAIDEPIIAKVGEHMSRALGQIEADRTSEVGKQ

The assay addresses Polyketide synthase Pks13 (Mycobacterium tuberculosis (strain ATCC 25618 / H37Rv)) (UniProt I6X8D2). Description: Mycobacterium tuberculosis Polyketide synthase 13 Thioesterase (PKS13). Format: functional. On the set-up: scale not given: in the data most compounds retested in dose-response had high values. The conditions noted are these: 30 µM.
As to `CN(C)C[C@@H]1CN(C(=O)c2cc(F)ccc2F)C[C@@H]1CO`, the Percent Effect was -27.8%.
Next, `COCCN(C)C[C@@H]1CCC[C@@H]2CN(c3ncccn3)C[C@@H]21`: -50.6%; `CCc1ccc(S(=O)(=O)NCC2CCN(c3cnccn3)CC2)s1`: 56.2%.
Next, `N#Cc1cccc(N2CCC3(CC2)Nc2ccccc2NC3=O)n1`: -22.8%; `O=C1CNc2ncnc(N3CCN(Cc4ccccc4F)CC3)c2N1`: 84.6%.
For `Cc1csc([C@H]2C[C@@H]3CCN(Cc4cc(C)on4)C[C@H]3O2)n1` the value was -10.9%.
Take `COCCNC(=O)c1cn(C(C)(C)C)c2ncccc12`: the Percent Effect is -9.36%.
Next, `Cc1ccc2[nH]c(CO[C@H]3CN(c4ccc(C#N)cn4)C[C@H]3F)nc2c1`: 53.9%; `CN(C)C(=O)CO[C@@H]1CC[C@H]2[C@H]1OCCN2c1ncc(F)cn1`: -1.97%; `Cc1nnc([C@@H]2CC[C@@H]3[C@@H](CCN3S(=O)(=O)c3cccnc3)O2)o1`: -18.5%.
Take `O=C(OCC1CCCN(C(=O)c2ccccc2)C1)c1cscn1` (stereo unspecified): the Percent Effect is 10.2%.
Next, `Cc1n[nH]c(C)c1CCN(C)c1ccc(-c2nc(C3CC3)no2)cn1`: 62.8%.
For `Cc1cc(NCc2cccc(C#N)c2)ccc1C(=O)N(C)C` the value was -4.66%; for `COC(=O)c1cc(NC2CCN(CC(F)(F)F)C2=O)ccc1C` (stereo unspecified), 9.8%; for `Cc1nc(C(=O)N(C)CC(F)(F)C(F)(F)F)c2ccccn12`, 132%.
For `CNCCNc1ccc(-c2nc(-c3cccc(OC)c3OC)no2)cn1` the value was -36.1%; for `C[C@@H]1C[C@@H]2CCN(Cc3nccs3)C[C@H]2O1`, -25.2%.
`O=C(NC[C@]12COC[C@H]1CN(Cc1ccncc1)C2)c1ccno1`: the Percent Effect was determined as -9.3%.
For `c1cc(CN2C[C@@H]3OCCN(CC4CCCO4)[C@@H]3C2)cs1` (stereo partly specified) the value was -16.8%; for `Cc1cc(C)c2cc(CNCc3ccco3)c3nn(C)c(=O)n3c2c1`, -29.8%; for `Cc1ccc(N2C[C@H]3CCC[C@@H](CN(C)C)[C@H]3C2)nn1`, -24.5%.
Next, `O=C(COC1CCCC1)N1C[C@@H]2COC[C@]2(COc2cccnc2)C1`: -18%; `O=C1CCCN1Cc1ncn2c1CN(C(=O)NC1CCCC1)CCC2`: 60.1%; `COCCN1CCCC2(CCN(c3nccc4ccccc34)C2)C1=O` (stereo unspecified): 10.3%.
For `CCN1CCC(NC(=O)Cc2csc(C(C)(C)C)n2)CC1` the value was -28.7%.
With `CCNc1nc(-c2cccnc2)c(-c2ccnc(NCCO)n2)s1`, the Percent Effect came out at 37.6%.
For `OCC1(Cc2cccc(Cl)c2)CCCN(c2ncccn2)C1` (stereo unspecified), the Percent Effect amounted to 20.3%.
For the molecule `CCCOc1ccc(Cl)cc1CNc1ncnc2oc(C)nc12`, the Percent Effect came to 78.9%.
For `Cc1cnn(CC2CCCN2Cc2cc(=O)n3cccc(C)c3n2)c1` (stereo unspecified) the value was -5.2%; for `Cc1ncsc1CN1C[C@H](C(=O)NCC2CC2)[C@@H]2CCO[C@@H]2C1`, -19.8%.
Next, `CCc1nc(N2CCCC(CO)(CCOC)C2)ncc1C` (stereo unspecified): -19.2%; `Cc1cccc(CN2CCN(C(=O)N(C)C)[C@@H]3CS(=O)(=O)C[C@@H]32)n1`: -6.96%; `CCOC(=O)N1CCN(C(=O)C2CC(=O)N(c3ccccc3Br)C2)CC1` (stereo unspecified): 50.9%.
With `O=C(CSCC1CC1)N1C[C@@H]2CC[C@H](C1)N(Cc1ccccn1)C2=O`, the Percent Effect is -35%.
With `COCCN1C(=O)C[C@@H]2[C@H]1CCN2C(=O)c1ccc[nH]1`, the Percent Effect is -9.69%.
For `O=C(O)[C@]12CCCN(Cc3ccccc3)C[C@H]1CN(c1ncccn1)C2` the value was -25.9%; for `CCn1cc(-c2cc(-c3ccn(C)c3)nc(N)c2C#N)cc1C#N`, 58.3%.
Next, `CNC(=O)c1cc2c(nc1NCC1CC1)CCN(CC1CC1)CC2`: 42.7%; `COc1cccc(N2CCN(C(=O)C(O)c3cccc(Cl)c3)CC2=O)c1` (stereo unspecified): -13.9%.
Next, `Cc1cc(CN2C[C@@H]3COC[C@H](C(=O)N4CCCCO4)[C@@H]3C2)oc1C`: -10.7%; `CN1CCC(c2cc(C(F)(F)F)n3ccnc3n2)CC1`: -20.7%.
In the case of `CCC[C@H]1CN(S(C)(=O)=O)C[C@@H]1NC(=O)c1ccc(COC)cc1`, the Percent Effect is 125%.
For `O=C(N[C@@H]1CN(c2ncccn2)C[C@@H]2CCCO[C@@H]21)c1cnccn1`, the Percent Effect was -18%.
For `CC(=O)N1N=C(c2ccco2)OC1C(=O)N(CC(C)C)CC(C)C` (stereo unspecified) the value was -6.84%; for `CNC(=O)[C@H]1C[C@@H]2CN(C(=O)c3ccccn3)C[C@@H]2N1S(C)(=O)=O`, -6.49%; for `COc1ccc2c(c1)c(-c1nc(N(C)C)ncc1CN)cn2C`, -8.95%.
For `CCc1noc(Cn2c(=O)c3c(C(F)(F)F)cc(C)nc3n2C)n1` the value was 64.5%; for `Cc1ccc(NC(=O)c2nc3c(s2)CCCN3C(=O)C2CC2)cn1`, 56.3%.
Next, `CCC1(CC)Cc2ccccc2-c2nc(CN(C)C)nc(O)c21`: -41.1%; `O=C(Nc1ccccn1)C1CC(=O)N(Cc2ccccn2)C1` (stereo unspecified): -26.6%.
For `O=C(C1CC1)N1C[C@H]2CNC[C@@]2(C(=O)NCCCc2ccccc2)C1`, the Percent Effect was -27.1%.
For `CN1CCO[C@H]2CN(S(=O)(=O)c3ccc(C#N)cc3)C[C@H]21` the value was -7.61%.
For `Cc1ccccc1S(=O)(=O)N[C@@H]1CC[C@@H](N2CCNC(=O)C2)[C@@H]1O` the value was 53%.
For `O=C1CN([C@@H]2CC[C@@H](NS(=O)(=O)c3ccccc3)[C@H]2O)CCN1` the value was 0.207%; for `COC[C@H]1CNC(=O)[C@@H]2CCN(Cc3ccc(F)cc3)CC[C@H]12`, -30.6%; for `N[C@@H]1c2ccccc2C2(CCN(C(=O)c3ccccc3O)CC2)[C@H]1O`, 1.94%.
As for `COc1ccc(CCNC(=O)C(C)Nc2ccc(C)c(C)c2)cc1` (stereo unspecified), the Percent Effect was 1.46%.
For `COC(=O)c1ccc(NC2CCN(CC(F)(F)F)C2=O)cc1C` (stereo unspecified) the value was 62.3%.
With `CC(C)c1cc(N2CC[C@H](F)C2)n2nccc2n1`, the Percent Effect was -11.1%.
For `COCCN1C(=O)C[C@H]2[C@H]1CCN2Cc1cccc(C#N)c1` the value was -24.2%.
For `CC(=O)NC1CCCN(C(=O)NCc2ccc(-c3ccn[nH]3)cc2)C1` (stereo unspecified) the value was -5.89%; for `NC(=O)N1CC[C@@H]2O[C@H](COCC(=O)N3CCCC3)CC[C@@H]21`, 9.98%; for `COCc1nc(C(=O)N2CCCC2c2ccc(OC)cc2)cs1` (stereo unspecified), 76.5%.
In the case of `CC(C)(NC(=O)c1ccc(-c2ccc(F)cc2)s1)C(N)=O`, the Percent Effect is -17.8%.
Next, `N#Cc1ccc(N2CCCC(CO)(CCOc3ccccc3)C2)nc1` (stereo unspecified): 13.8%.
`CCOCCC(=O)N1C[C@H]2CC[C@@H]1CN(c1ncccn1)C2`: the Percent Effect was -26.3%.
Turning to `Cn1cc(-c2ccnc(NCC3CC3)n2)cn1`, the Percent Effect is -14.8%.
`CN1CCCC1c1cccc(Cc2ccccc2F)n1` (stereo unspecified): the Percent Effect was -56.2%.
Next, `CN1CCc2c(sc3c2C(=O)NC(/C=C/c2ccccc2)N3)C1` (stereo unspecified): 33.3%; `CS(=O)(=O)CCSc1n[nH]c(-c2ccc3c(c2)CCC3)n1`: 1.98%; `COCCN(C)CC(=O)N1C[C@H]2CC[C@@H]1CN(C(=O)c1ccncc1)C2`: -9.17%.
Next, `CC(C)N(CC(N)=O)C(=O)c1cnc(-c2ccc3c(c2)OCO3)s1`: 71.9%; `O=C(Nc1nc2c(s1)CN(S(=O)(=O)C1CC1)CC2)c1c(F)cccc1F`: -2.3%.
In the case of `CCCN1C(=O)[C@@H]2[C@@H](CCN2C(=O)COC)N(Cc2cccs2)C1=O`, the Percent Effect was 26.9%.
For `O=C(O)c1csc(S(=O)(=O)Nc2cccc(OCC(F)(F)F)c2)c1` the value was 50%; for `CNC(=O)[C@@]12CCO[C@@H]1CCN(S(=O)(=O)c1ccccc1F)C2`, 16.9%.
Next, `Cc1cc(-c2cnn(CCNC(=O)C3CC3)c2C2CC2)on1`: -12%; `Cc1cccc(CN2C[C@H]3C[C@H](C(=O)NCc4cccnc4)[C@@H](C2)O3)c1`: 2.63%.
For `CN(C)C(=O)c1nnc2ccc(N3CCOCC3)cc2n1` the value was 11.7%; for `CS(=O)(=O)NCc1cc(-c2cc(F)cc(F)c2)nc(N2CC[C@H](O)C2)n1`, 147%.
Regarding `CCc1cccc2cc(CNCCCN3CCOCC3)c(=O)[nH]c12`, the Percent Effect was 16.5%.
For the molecule `O=C(Cc1cccc(F)c1)N1CCN2C[C@H](Oc3cncnc3)C[C@H]2C1`, the Percent Effect was -1.46%.
As for `CN(Cc1cncnc1)[C@@H]1CN(Cc2ccco2)C[C@@H]2CCCO[C@@H]21`, the Percent Effect came out at -4.7%.
For the molecule `Cc1noc(C)c1CN1CC[C@@H]2O[C@@H](COCC3CC3)CC[C@@H]21`, the Percent Effect is -31.2%.
For `CC(=O)N1C[C@@H](c2ccsc2)[C@@H]2CN(Cc3ccccc3Cl)CC[C@@H]21` the value was 9.76%.
For `Cc1noc([C@@]23CCO[C@@H]2CCN(Cc2scnc2C)C3)n1` the value was -8.64%; for `CCOc1ccc(-c2ccc3c(c2)OCO3)cc1C(N)=O`, -15.1%.
In the case of `c1ccc(OCC2C[C@@H]3[C@@H](C2)OCCN3CC2CCOCC2)nc1` (stereo partly specified), the Percent Effect is -0.0246%.
With `N#Cc1cc(C#N)c(SCC(=O)NCc2ccc(F)cc2)nc1N`, the Percent Effect was -6.72%.
Consider `O=C(c1cnccn1)N1CCN2C[C@H](Oc3cccnc3)C[C@H]2C1`, for which the Percent Effect is -12.6%.
For `Cn1cc(-c2ncc3c(c2C(=O)O)CCN(CC2CCOC2)C3)cn1` (stereo unspecified) the value was 111%.
With `COc1ncccc1CN1C[C@H]2C[C@@H](C(=O)NCC3CC3)N(C)[C@H]2C1`, the Percent Effect was -7.18%.
In the case of `CN(Cc1ccccc1)C(=O)c1nc(S(C)(=O)=O)n2ccccc12`, the Percent Effect was -33.7%.
For `COC(=O)CNC(=O)c1nc(Cl)sc1C(C)C` the value was -1.24%; for `CC(C)c1cc(CN2CCC(CC(=O)O)CC2)no1`, 60.1%.
Next, `Cc1noc(C)c1C(=O)N1C[C@H]2CC[C@@H]1CN(c1cnccn1)C2`: -13.5%; `O=C(CCc1n[nH]c2c1CCCC2)N1C[C@@H]2CC[C@H](C1)N(CC1CC1)C2`: -15.4%; `CCOc1cc(F)ccc1NS(=O)(=O)c1cc(C)c(C(=O)O)s1`: 4.81%.
For `CCCN1CCN(C(=O)c2cnccn2)[C@H]2CS(=O)(=O)C[C@H]21` the value was -4.16%.
As to `Cc1ccc(S(=O)(=O)N2CC[C@H]3CO[C@H](CN(C)C)[C@H]3C2)cc1`, the Percent Effect was -8.17%.
For `CC1CCc2nc(O)c(C(=O)NCCN(C)C)cc2C1` (stereo unspecified) the value was -47.6%; for `O=C(N1CCOCC1)[C@@]12CCO[C@@H]1CCN(CCN1CCCCC1)C2`, -23.6%; for `CC(C)N(C)C[C@H]1C[C@@H]2CN(Cc3ccco3)C[C@@H]2O1`, -28.7%.
For the molecule `COCCC(=O)N1C[C@H]2CN(Cc3cccnc3)C(=O)[C@H]2C1`, the Percent Effect was -37.5%.
For `O=C(c1ccc(-n2ccnc2)cc1)N1CCN(c2cnccn2)CC1` the value was 64.5%.
Next, `CCOC(=O)CNC(=O)NCc1cc(C)n(-c2ccc(OC)cc2)c1C`: 10.9%; `Cc1cccc(CN2C[C@@H]3OCCN(c4cnccn4)[C@@H]3C2)n1`: -4.22%.
Regarding `CS(=O)(=O)N1CC[C@H]2OCC[C@@]2(C(=O)NCc2ccccn2)C1`, the Percent Effect is -5.05%.
Next, `O=C(COCc1ccccc1Cl)N1CCN(c2ccc(Br)cn2)CC1`: 63.1%; `Cc1ccc(N2CC[C@@H]3CN(Cc4cc[nH]n4)C[C@@H]3C2)nn1`: 3.96%.
For `Cn1ccc(C(=O)N2C[C@@H]3CN(CC4CC4)CCO[C@@H]3C2)n1` the value was -15.9%.
